Results published in the supplement of paper PMC12350171.
Counter-ions that a name gives are not always drawn. Values without a mark were called inactive.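 How the source made its calls: active = normalised median growth AUC below 0.1 of DMSO control; inactive = AUC 0.1 or higher.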

tested on: P. vulgatus WT; assay: growth AUC normalised to DMSO control (median) (fraction of control); higher = less growth inhibition, active = hit call of the paper; details: 20 µM
In short: (§1)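 Area under the growth curve, calculated by the trapezoidal rule up to entry into stationary phase, was normalised to vehicle wells on the same plate. Strains had been passaged twice overnight without oxygen and then grown in mGAM in 96-well plates from OD578 0.01, each with an approved-drug library compound at 20 μM in 1% DMSO. OD578 was read hourly over 24 h in an anaerobic incubator, and the median of three biological replicates is given.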
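Further: active when median AUC fell below 0.1.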

SMILES | growth AUC normalised to DMSO control
N=C(N)N/N=C/c1c(Cl)cccc1Cl [Guanabenz acetate] | 0.98
CCN1CCC[C@H]1CNC(=O)c1c(OC)ccc(Br)c1OC [Remoxipride hydrochloride] | 1.06
C/C=C(/C(=C/C)c1ccc(O)cc1)c1ccc(O)cc1 [Dienestrol] | 0.264

tested on: S. enterica typhimurium WT; assay: as above; details: 20 µM
In short: as §1

SMILES | growth AUC normalised to DMSO control
CN(C)CCOC(c1ccccc1)c1ccccc1 [Diphenhydramine hydrochloride] | 0.981
COC(=O)C1=C(C#N)NC(C)=C(C(=O)OC(C)C)C1c1cccc([N+](=O)[O-])c1 (stereo not drawn) [Nilvadipine] | 1
Nc1nc2n[nH]nc2c(=O)[nH]1 [Azaguanine-8] | 0.987
CCN(CC)CCOC(=O)C(Cc1cccc2ccccc12)CC1CCCO1 (stereo not drawn) [Nafronyl oxalate] | 0.994
O=c1n(CCCN2CCN(c3cccc(Cl)c3)CC2)nc2ccccn12 [Trazodone hydrochloride] | 1
CCCOc1ccc(C(=O)OCCN(CC)CC)cc1N [Proparacaine hydrochloride] | 1.01
CN1CCCN(C(c2ccccc2)c2ccc(Cl)cc2)CC1 (stereo not drawn) [Homochlorcyclizine dihydrochloride] | 1
CCCCOC(=O)c1ccc(N)cc1 [Butamben] | 0.998
OC(CCN1CCCCC1)(c1ccccc1)c1ccccc1 [Pridinol methanesulfonate salt] | 0.991
CCCNC(C)C(=O)Nc1ccccc1C (stereo not drawn) [Prilocaine hydrochloride] | 0.992
COc1cccc2c1C(=O)c1c(O)c3c(c(O)c1C2=O)C[C@@](O)(C(=O)CO)C[C@@H]3O[C@H]1C[C@H](N)[C@H](O)[C@H](C)O1 [Doxorubicin hydrochloride] | 0.986
CCC(=O)OCC(=O)[C@@]1(OC(=O)CC)[C@H](C)C[C@H]2[C@H]3[C@H]([C@@H](O)C[C@@]21C)[C@@]1(C)C=CC(=O)C=C1C[C@H]3Cl [Alclometasone dipropionate] | 1
Nc1nc(N)nc(-c2cc(Cl)ccc2Cl)n1 [Irsogladine maleate] | 0.999
CC(C)(C)NCC(O)c1ccc(O)c(CO)c1 (stereo not drawn) [Salbutamol] | 0.992
C[C@H](CCC(=O)O)[C@H]1CC[C@H]2[C@@H]3[C@@H](O)C[C@@H]4C[C@H](O)CC[C@]4(C)[C@H]3CC[C@]12C [Urosiol] | 1
OCCN1C[C@H](O)[C@@H](O)[C@H](O)[C@H]1CO [Miglitol] | 1.01
CCCC(CCC)C(=O)O [Valproic acid] | 1
CCOC(=O)c1ccc(N)cc1 [Benzocaine] | 1.01
CCSc1ccc2c(c1)N(CCCN1CCN(C)CC1)c1ccccc1S2 [Thiethylperazine maleate] | 0.996
COC(=O)Nc1nc2cc(C(=O)c3ccc(F)cc3)ccc2[nH]1 [Flubendazol] | 1.01

SMILES | growth AUC normalised to DMSO control
O=C(Cn1ccnc1[N+](=O)[O-])NCCO [Etanidazole] | 0.99
Cc1cccc(N(C)C(=S)Oc2ccc3ccccc3c2)c1 [Tolnaftate] | 1
CCC(C)n1ncn(-c2ccc(N3CCN(c4ccc(OCC5COC(Cn6cncn6)(c6ccc(Cl)cc6Cl)O5)cc4)CC3)cc2)c1=O (stereo not drawn) [Itraconazole] | 1.02
C[C@]12C[C@H](O)[C@H]3[C@@H](CCC4=CC(=O)CC[C@@]43C)[C@@H]1CC[C@@H]2C(=O)CO [Corticosterone] | 1.02
Nc1c(Br)cc(Br)cc1CN[C@H]1CC[C@H](O)CC1 [Ambroxol hydrochloride] | 0.982
O=C(O)c1cn(C2CC2)c2cc(N3CCNCC3)c(F)cc2c1=O [Ciprofloxacin hydrochloride monohydrate] | 0.00642 (active)
OCCOCCN1CCN(C(c2ccccc2)c2ccc(Cl)cc2)CC1 (stereo not drawn) [Hydroxyzine dihydrochloride] | 1
CN1CCC(OC(c2ccccc2)c2ccccc2)CC1 [Diphenylpyraline hydrochloride] | 0.987
NCc1ccc(S(N)(=O)=O)cc1 [Mafenide hydrochloride] | 1.01
O=C(O)CCc1nc(-c2ccccc2)c(-c2ccccc2)o1 [Oxaprozin] | 1
CCN(CC)CCNC(=O)c1cc(Br)c(N)cc1OC [Bromopride] | 1.01
CN(C/C=C/c1ccccc1)Cc1cccc2ccccc12 [Naftifine hydrochloride] | 0.998
Nc1nc(=O)n([C@@H]2CS[C@H](CO)O2)cc1F [(-) Emtricitabine] | 0.998
CC(C(=O)O)c1ccc(C(=O)c2cccs2)cc1 (stereo not drawn) [Suprofen] | 0.996
OCCN1CCN(CCCN2c3ccccc3C=Cc3ccccc32)CC1 [Opipramol dihydrochloride] | 1
c1ccc(CC2=NCCN2)cc1 [Tolazoline hydrochloride] | 0.987
CC=C(C)C(=O)OC1C(OC(C)=O)C2(CO)C(O)CC3(C)C(=CCC4C5(C)CCC(OC6OC(C(=O)O)C(OC7OC(CO)C(O)C(O)C7O)C(O)C6OC6OC(CO)C(O)C(O)C6O)C(C)(CO)C5CCC43C)C2CC1(C)C (stereo not drawn) [Beta-Escin] | 0.977
N=C(N)N/N=C/c1c(Cl)cccc1Cl [Guanabenz acetate] | 0.946
CCN1CCC[C@H]1CNC(=O)c1c(OC)ccc(Br)c1OC [Remoxipride hydrochloride] | 1.01
C/C=C(/C(=C/C)c1ccc(O)cc1)c1ccc(O)cc1 [Dienestrol] | 1
